DAX1 inh-1 = DAX1 (NR0B1) inhibitors on StAR promoter, primary screen, cell-based, luminescence, SF-1 (NR5A1), full-length DAX-1. inhibition, % at 6.8 µM. hit rate 1.1% among 370,000. HEK293T StAR-luciferase reporter, SF-1/DAX-1 repression relief;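 active = inhibition above the mean over all tested compounds plus 3 SD, cut at about 3.6% in these data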;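 note: higher inhibition means more luminescence from relief of DAX-1 repression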
ssDAF-12 act = S. stercoralis DAF-12 nuclear receptor activators, primary screen, cell-based, luminescence, HEK293, GRIP1 co-expression, lit1-tk-luc; HEK293 ssDAF-12/GRIP1 lit1-tk-luc reporter; % of 3 µM dafachronic acid response; activation, % at 6.8 µM; hit rate 1% among 370,000; AID 652126, 2013;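 active = activation above the mean over all tested compounds plus 3 SD, cut at about 0.9% in these data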
DAX1 inh-2 = DAX1 (NR0B1) inhibitors, primary screen, cell-based, HEK293, Gal4-DAX1, luciferase luminescence | Nuclear receptor subfamily 0 group B member 1 (Homo sapiens), P51843 | HEK293 Gal4-DAX1 luciferase reporter | inhibition, % at 6.75 µM | hit rate 0.99% among 340,000 | AID 504766, 2011;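 active = inhibition above the mean over all tested compounds plus 3 SD, cut at about 4.2% in these data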;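 note: inhibition shows as a rise in luminescence from relieved DAX1 repression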
Target sequence (P51843 207-470 limits assumed): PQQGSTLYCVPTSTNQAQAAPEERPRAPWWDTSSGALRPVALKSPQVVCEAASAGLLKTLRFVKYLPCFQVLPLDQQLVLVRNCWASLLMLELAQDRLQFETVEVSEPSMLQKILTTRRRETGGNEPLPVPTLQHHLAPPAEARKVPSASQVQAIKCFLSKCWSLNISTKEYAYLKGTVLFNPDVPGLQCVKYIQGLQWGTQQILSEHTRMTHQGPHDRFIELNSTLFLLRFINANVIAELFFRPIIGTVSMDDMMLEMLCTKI
hgDAF12 agonist = H. glycines DAF-12 receptor agonists, primary screen, cell-based, luminescence, HEK293, GAL4 fusion, UAS-luciferase | activation, % at 6.8 µM | HEK293 GAL4-hgDAF12 UAS-luciferase reporter, agonist luminescence; normalized to butyrate control | hit rate 1.8% among 370,000 | Nuclear hormone receptor DAF-12 (Heterodera glycines), GAL4 fusion;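 active = activation above a cutoff set at the mean of all screened compounds plus 3 SD, cut at about 10% in these data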
hcDAF12 agonist = H. contortus DAF-12 nuclear receptor activators, primary screen, cell-based, luminescence, HEK293, lit1-tk-luc reporter. HEK293 hcDAF-12 lit1-tk-luc reporter; 0% DMSO, 100% Δ7-dafachronic acid. activation, % at 6.8 µM. hit rate 1.4% among 370,000;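 active = activation above the mean of all tested compounds plus 3 SD, cut at about 5.5% in these data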
Each line names hits and unclear results; the compound was inactive in the other large screens. Only some compounds are listed: those with a hit (about 4.1% of all), similar ones and a draw of the others.

CCOC(=O)c1sc(NC(=O)c2ccc(=O)[nH]c2)nc1C	DAX1 inh-2 6.1
CCn1c(SCC#N)nc2ccccc2c1=O	DAX1 inh-2 5.2
Cc1nc(Nc2ccc(C(=O)O)cc2)nc(Nc2ccc(C(=O)O)cc2)c1[N+](=O)[O-]	none
O=C(COc1ccccc1Cl)Nc1cccnc1	hgDAF12 agonist 11.7
O=C(C(=O)N1CCC(CNS(=O)(=O)c2ccc3ccccc3c2)CC1)c1cc2ccccc2o1	none (no result: DAX1 inh-2)
NNC(=O)c1ccc(Cn2cc(Br)cn2)cc1	none
FC(F)(F)c1ccc(Oc2ccc(Cl)cc2Br)nc1	ssDAF-12 act 25
Cc1ccc(C(=O)NCCN2C(=O)C3C4C=CC(C4)C3C2=O)cc1 (stereo not drawn)	none (no result: DAX1 inh-2)
C[N+]1=C(N)NC2=C3CCCCC3n3c(=O)n(-c4ccccc4)c(=O)n3C2C1 (stereo not drawn)	none (no result: DAX1 inh-2)
COC1OC(CO)C(N(C)C(C)=O)C1O (stereo not drawn)	DAX1 inh-2 4.8
O=C(NN1C(=O)/C(=C/c2ccc(O)c(O)c2)SC1=S)c1ccccc1	ssDAF-12 act 1.2
COc1cc(C(=O)N/C(=C\c2cn(C)c3ccccc23)C(=O)NCCCO)cc(OC)c1OC	DAX1 inh-2 4.7
O=C(NCC1CCCCC1)c1ccc(F)cc1Cl	DAX1 inh-2 7.4
Cn1cnnc1Sc1ccc(C(=O)NCCC(c2ccccc2)c2ccccc2)cc1[N+](=O)[O-]	DAX1 inh-2 4.3
CN(C(=O)COC(=O)c1ccc2c(c1)OCO2)C1CCS(=O)(=O)C1 (stereo not drawn)	none
Cc1ccc2cn[nH]c2c1[N+](=O)[O-]	DAX1 inh-2 4.9, hcDAF12 agonist 5.6
COC(=O)[C@]12C[C@H](CC(=O)N3CCCC3)C(=O)N(Cc3ccco3)C1=C[C@H](C(C)C)O[C@@H]2C1CC1	none (no result: DAX1 inh-2)
O=C(Nc1ccsc1C(=O)O)c1cccc(C(F)(F)F)c1	none
O=C(CCc1ccccc1-c1ccccc1CCNC(=O)c1cccc(F)c1)NCc1ccccc1	none (no result: DAX1 inh-2)
Cc1ccc2nc(-c3ccc(C#N)cc3)c(Cc3ccccc3)n2c1	hgDAF12 agonist 11 (no result: DAX1 inh-2)
CCOC(=O)c1ccc(-n2c(C)nc3ccc(Br)cc3c2=O)cc1	ssDAF-12 act 2.7
Cc1ccc(S(=O)(=O)N2CCN(c3cnn(-c4ccccc4)c(=O)c3Cl)CC2)cc1	DAX1 inh-2 4.7
S=C(NCCCN1CCOCC1)Nc1ccc(-c2nc3ccccc3[nH]2)cc1	none
Cc1cccnc1NC(=S)Nc1ccc(F)cc1F	hgDAF12 agonist 10.8
Cc1csc(SCC(=O)Nc2oc(C)c3c(C)n[nH]c(=O)c23)n1	none
COc1cc2c(c(OC)c1OC)[C@@]1(c3ccccc3)CCCC[C@H]1[C@@H]2NC(=O)C(F)(F)F	none (no result: DAX1 inh-2)
CNC(=O)c1ncnnc1N(C)C(=O)NCc1ccccc1	DAX1 inh-2 9.6
CC(C)Nc1nc(Nc2ccc(C#N)cc2)c2sccc2n1	none (no result: DAX1 inh-2)
Cc1cc2oc(C(=O)NCC(c3ccco3)N3CCCC3)c(C)c2cc1C (stereo not drawn)	ssDAF-12 act 3.6
CCOC(=O)c1sc(NC(=O)CN2CCN(c3ccc(OC)cc3)CC2)nc1C	ssDAF-12 act 1.8
Cc1cccc(CNC(=O)c2ccc3nc(Cc4ccccc4F)oc3c2)n1	DAX1 inh-1 3.7, hgDAF12 agonist 11
CC(C)C(=O)NC(=S)Nc1sc2c(c1C(N)=O)CCCC2	hgDAF12 agonist 11
Nc1ccc2c(c1Cl)C(=O)c1ccc(N)c(Cl)c1C2=O	ssDAF-12 act 1.1
COC(=O)c1ccccc1NC(=O)c1ccnn1C	ssDAF-12 act 11
COCCCn1cc(CN2CC=CS2(=O)=O)nn1	none (no result: DAX1 inh-2)
COCC(=O)N(Cc1ccccc1)c1ccccc1C(=O)Nc1cc(OC)ccc1OC	none (no result: DAX1 inh-2)
Cc1ccc(Nc2ccc(N3CCN(c4ccc([N+](=O)[O-])cc4)CC3)nn2)cc1	DAX1 inh-2 4.5
CCOC(=O)C(Cc1ccccc1)NC(=O)CCc1c(C)nc2ncnn2c1C (stereo not drawn)	hcDAF12 agonist 5.7
Cc1ccc2c(c1)c(N=Nc1ccc([N+](=O)[O-])cc1)c(O)n2C	hcDAF12 agonist 6.0
Nc1ccc(N=Nc2ccccc2O)c(N)c1	ssDAF-12 act 1.6 (no result: DAX1 inh-2)
Cc1cc(C)c(C)c(C(=O)COC(=O)CNC(=O)CNC(=O)c2ccco2)c1C	none
c1cncc(Cc2cc3ccccc3[nH]2)c1	none
COc1ccc(/C=N/NC(=O)c2[nH]ncc2Br)c(OC)c1	hgDAF12 agonist 11
CC(=O)Cn1cnc2c(cnn2-c2ccc(F)cc2)c1=O	ssDAF-12 act 1.0
O=C(O)CCCCn1c(SCc2cc(=O)n3cc(Cl)ccc3n2)nc2ccsc2c1=O	none
COc1ccc(C2CC(=O)C(c3ccc(C(F)(F)F)cc3)=CN2Cc2ccccc2)cc1 (stereo not drawn)	none (no result: DAX1 inh-2)
Cc1cc(C)n(CCNC(=O)[C@@H](Cc2ccccc2)NC(=O)[C@H]2O[C@@H](n3ccc(=O)[nH]c3=O)[C@H](O)[C@@H]2O)n1	none (no result: DAX1 inh-2)
CCCn1c(CCC(=O)O)nc2cc(S(=O)(=O)N(CC)CC)ccc21	none
O=[N+]([O-])c1cc(-c2cnc3ccccc3n2)ccc1Oc1ccc(Cl)cc1	ssDAF-12 act 1.1
N#CC1=C(O)CCCn2c1nc1ccccc1c2=O	none
CSCc1nc2sc(C(=O)Nc3nc(C)cs3)c(C)c2c(=O)[nH]1	hgDAF12 agonist 11.8
Cc1nc2sc(-c3ccccc3)cc2c(=O)n1-n1cccc1	hgDAF12 agonist 11
Cc1ccc(Cc2c(-c3cccc(Br)c3)nc3ccc(C)cn23)cc1	hgDAF12 agonist 12 (no result: DAX1 inh-2)
CCCS(=O)(=O)NC(=O)C1(C)CCN(C(=O)c2ccccc2OC)C1 (stereo not drawn)	none (no result: DAX1 inh-2)
Cc1ccc(N/C=C2\CCCCC2=O)nc1	none
CCCS(=O)(=O)NC(=O)C1(C)CCN(C(=O)c2ccc(OC(F)F)cc2)C1 (stereo not drawn)	none (no result: DAX1 inh-2)
COc1ccccc1Cc1c(-c2cccc(Br)c2)nc2ccc(C)cn12	ssDAF-12 act 1.2, hgDAF12 agonist 12 (no result: DAX1 inh-2)
CCCNC(=O)C1(C)CCCN(C(=O)c2cccnc2Oc2ccccc2)C1 (stereo not drawn)	none (no result: DAX1 inh-2)
O=C(/C=C/Nc1ccc(Br)cc1F)c1ccccc1	none
COC(=O)[C@]12CCCCC=C1N(CCc1ccc(OC)c(OC)c1)C(=O)[C@H](CC(=O)NCCC(C)C)C2	none (no result: DAX1 inh-2)
